A number with no mark means an inactive call. Results filed as inconclusive are left out. Activity calls are given as the source filed them. Unless noted, calls follow the shape of the dose curve; as a rule, active = well fitted curve in the direction sought with a large enough effect in the repeat runs; inconclusive = weak or mixed curves; inactive = no such curve, though single readings can be large; an effect the other way counts as inactive or inconclusive.
Assays:
[1] = qHTS assay to identify small molecule agonists of the hypoxia (HIF-1) signaling pathway - cell viability counter screen (AID 1224844; calls by dose curve; also: nearly all actives have a fitted effect of over 50% in size; also: potency is read from the fitted curve at half-maximal effect)
Outline: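 ME-180 HRE-bla cells, 2,000/well, 0.5% dialyzed FBS; 5 hr settle, 17 hr compound at 37C/5% CO2; CCF4-AM reporter read first, then CellTiter-Glo luminescence after 30 min RT.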

[2] = qHTS assay to identify small molecule agonists of H2AX - cell viability counter screen (AID 1224847; calls by dose curve; also: nearly all actives have a fitted effect of over 30% in size; also: potency is read from the fitted curve at half-maximal effect; as to activity change, negative = cytotoxicity: top concentration of the series differs between compounds)
Outline: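 We seed wild-type CHO-K1 cells overnight, treat them for 3 hr at 37C with compounds in 15-concentration series, and quantify remaining viability by CellTiter-Glo luminescence.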

[3] = qHTS assay to identify small molecule antagonists of the estrogen related receptor (ERR) signaling pathway from Tox21 library (AID 1224848); also: nearly all actives have a fitted effect of over 50% in size; also: potency is read from the fitted curve at half-maximal effect
Outline: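 Cells: ERR line, 2,000/well; 6 h preincubation 37 C/5% CO2. Cpd in DMSO via pin tool; 18 h, 37 C. ONE-Glo, 30 min RT, luminescence.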

[4] = qHTS assay to identify small molecule agonists of the estrogen related receptor (ERR) signaling pathway from Tox21 library (AID 1224849; calls by dose curve; also: nearly all actives have a fitted effect of over 15% in size); settings: ERR reporter cell line, ONE-Glo luciferase, 18 h; at 92.4 µM (top of the series) unless noted
Outline: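 ERR cells, 6 h pre-incubation 37 C/5% CO2; cpd in DMSO pinned; 18 h 37 C; ONE-Glo added, 30 min RT; luminescence read. Agonist mode, qHTS.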

[5] = qHTS RealTime-Glo MT Cell Viability Assay in HepG2 cells - 24 hour (AID 1224867); also: nearly all actives have a fitted effect of over 50% in size; also: potency is read from the fitted curve at half-maximal effect
Outline: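 qHTS, HepG2, 600 cells/well, RealTime-Glo (NanoLuc + prosubstrate) added with cells; 5 h preincubation; DMSO compound addition; 37 C; luminescence at 0/8/16/24/32/40 h.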

[6] = qHTS RealTime-Glo MT Cell Viability Assay in HEK293 cells - 32 hour (AID 1224868); also: nearly all actives have a fitted effect of over 50% in size; also: potency is read from the fitted curve at half-maximal effect; as to activity change, negative = cytotoxic: top concentration of the series differs between compounds
Outline: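 Assay medium contained NanoLuc luciferase plus cell-permeant prosubstrate, added with HEK293 cells at 600 cells/well. After 5 h at 37 C/5% CO2 compounds were added; plates stayed at 37 C for 40 h with serial luminescence reads.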

[7] = A CellTox Green Cytotoxicity Assay to monitor cytotoxicity in HEK293 cells - 0 hour (AID 1224869); also: nearly all actives have a fitted effect of over 50% in size
Outline: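 Nonlytic real-time cytotoxicity: HEK293 + CellTox Green reagent plated, 5 h preincubation, pintool compound addition (23 nL in DMSO), 37 C for 40 h, fluorescence measured at successive time points.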

[8] = qHTS RealTime-Glo MT Cell Viability Assay in HepG2 cells - 40 hour (AID 1224870); also: nearly all actives have a fitted effect of over 50% in size; also: potency is read from the fitted curve at half-maximal effect
Outline: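 HepG2 cells mixed with RealTime-Glo MT reagents (NanoLuc plus cell-permeant prosubstrate) were seeded at 600 cells/well, incubated 5 h at 37 C/5% CO2, then pinned with compounds in DMSO; nonlytic luminescence tracked viability during 40 h treatment.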

[9] = qHTS assay to identify small molecule agonists of the hypoxia (HIF-1) signaling pathway (AID 1224846; active = well fitted activation curve with a large enough effect in the signal ratio in the repeat runs, not every such curve was filed as active; the % refers to the signal ratio)
Outline: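 Cell line: CellSensor HRE-bla ME-180; 2,000 cells/well; 0.5% dialyzed FBS; 5 h preincubation; DMSO compound pin transfer; 17 h, 37C, 5% CO2; CCF4-AM added; bla FRET signal scored for activation.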
% is scaled to controls: 0 for no effect and ±100 for the full control effect.

CCCCCCCC[N+](CCCCCCCC)(CCCCCCCC)CCCCCCCC
Potency [1]: 13.8 µM (active) | Potency [2]: 17.9 µM (active) | Potency [3]: 0.768 µM (active) | activity change, positive = activation [4]: -81.8% | Potency [5]: 24.5 µM (active) | Potency [6]: 6.15 µM (active) | Potency [7]: inactive | Potency [8]: 24.5 µM (active)

CCC1OCC(COc2ccc(Oc3ccccc3)cc2)O1 (configuration not stated)
Potency [1]: inactive | Potency [9]: inactive | Potency [3]: inactive | activity change, positive = activation [4]: -1.58% (active) | Potency [5]: inactive | Potency [7]: inactive | Potency [8]: inactive

Cc1cc(O)c(Cl)c(C)c1Cl
Potency [1]: inactive | Potency [2]: 101 µM (active) | Potency [3]: inactive | activity change, positive = activation [4]: 1.15% | Potency [5]: inactive | Potency [6]: inactive | Potency [7]: inactive | Potency [8]: inactive

CCCC/C=C/CCCCO
Potency [1]: inactive | Potency [9]: inactive | Potency [2]: inactive | Potency [5]: inactive | Potency [6]: inactive | Potency [7]: inactive | Potency [8]: inactive

Oc1ccc(C2(c3ccc(O)cc3)CC3CC2C2CCCC32)cc1 (configuration not stated)
Potency [1]: 33.3 µM (active) | Potency [2]: 86.2 µM (active) | Potency [3]: 58.7 µM (active) | activity change, positive = activation [4]: -75.2% | Potency [5]: inactive | Potency [6]: 41.9 µM (active) | Potency [7]: inactive | Potency [8]: inactive

NC(=NCCCCCCN=C(N)/N=C(\N)Nc1ccc(Cl)cc1)/N=C(\N)Nc1ccc(Cl)cc1
Potency [1]: 24.4 µM (active) | Potency [9]: inactive | Potency [6]: 8.67 µM (active) [middle of 5 runs] | Potency [7]: inactive

[O-][n+]1ccccc1SSc1cccc[n+]1[O-]
Potency [1]: 0.117 µM (active) | Potency [3]: 0.259 µM (active) | activity change, positive = activation [4]: -64% [at 19 µM] | Potency [5]: 0.208 µM (active) | Potency [6]: 1.31 µM (active) | Potency [8]: 0.165 µM (active)

O=C(OC[C@H]1O[C@@H](OC(=O)c2cc(O)c(O)c(OC(=O)c3cc(O)c(O)c(O)c3)c2)[C@H](OC(=O)c2cc(O)c(O)c(OC(=O)c3cc(O)c(O)c(O)c3)c2)[C@@H](OC(=O)c2cc(O)c(O)c(OC(=O)c3cc(O)c(O)c(O)c3)c2)[C@@H]1OC(=O)c1cc(O)c(O)c(OC(=O)c2cc(O)c(O)c(O)c2)c1)c1cc(O)c(O)c(OC(=O)c2cc(O)c(O)c(O)c2)c1
activity change, negative = cytotoxicity [1]: -0.825% [at 15.8 µM] | Potency [2]: inactive | activity change, positive = activation [4]: -16% [at 19 µM] | activity change, negative = cytotoxic [6]: -17.3% [at 15.8 µM] | cytotoxicity [7]: -16.9% [at 15.8 µM]

CC/C(=C(\c1ccc(O)cc1)c1ccc(OCCN(C)C)cc1)c1ccccc1
Potency [1]: 55.1 µM (active) | Potency [3]: 48.7 µM (active) | activity change, positive = activation [4]: -78.4% | Potency [5]: 61.8 µM (active) | Potency [6]: 19.5 µM (active) | Potency [7]: inactive

OCc1c[nH]c2ccccc12
Potency [1]: inactive | Potency [3]: 13.7 µM (active) | activity change, positive = activation [4]: -39.5% | Potency [5]: inactive | Potency [7]: inactive | Potency [8]: inactive

O=C(Nc1cccc(C(F)(F)F)c1)c1cc(Br)cc(Br)c1O
Potency [1]: 19.5 µM (active) | Potency [2]: 16 µM (active) | Potency [6]: 4.36 µM (active) | Potency [7]: inactive | Potency [8]: 21.9 µM (active)

COc1cc(-c2nc(NC(=O)c3cc4cc(C)cc(C)c4n3CC(=O)O)sc2CCC2CCCCC2)c(OC)cc1Cl
Potency [1]: 25.2 µM (active) | Potency [3]: 31.5 µM (active) | activity change, positive = activation [4]: -61.8% | Potency [5]: 40 µM (active) | Potency [6]: 25.2 µM (active) | Potency [7]: inactive | Potency [8]: 40 µM (active)

CCCCCCCCCOC(=O)c1ccc(O)cc1
Potency [1]: 54.2 µM (active) | Potency [2]: 99.3 µM (active) | activity change, positive = activation [4]: -33.4% | Potency [6]: 38.3 µM (active) | Potency [7]: inactive | Potency [8]: inactive

O=C(Oc1cccc2cccnc12)c1ccccc1
Potency [1]: 7.56 µM (active) | Potency [3]: 0.133 µM (active) | activity change, positive = activation [4]: -60.1% [at 42.5 µM] | Potency [5]: inactive | Potency [6]: inactive | Potency [7]: inactive | Potency [8]: 5.35 µM (active)

Nc1ccc(N)c2ccccc12
Potency [1]: 24.5 µM (active) | Potency [2]: 101 µM (active) | Potency [3]: 27.3 µM (active) | Potency [7]: inactive

CCCCCCCCCCCCCCCC(=O)OC[C@H](O)[C@H]1OC(=O)C(O)=C1O
Potency [1]: 54.9 µM (active) | Potency [2]: inactive | activity change, positive = activation [4]: -29.6% | Potency [5]: inactive | Potency [6]: inactive | Potency [7]: inactive | Potency [8]: inactive

Nc1ccc2cc(S(=O)(=O)O)cc(O)c2c1N=Nc1ccccc1C(F)(F)F
Potency [1]: inactive | Potency [3]: inactive | activity change, positive = activation [4]: 0.11% | Potency [5]: inactive | Potency [6]: inactive | Potency [7]: inactive | Potency [8]: inactive

CN(C/C=C/C#CC(C)(C)C)Cc1cccc2ccccc12
Potency [1]: inactive | Potency [2]: 55.2 µM (active) | Potency [5]: inactive | Potency [7]: inactive | Potency [8]: inactive

CC(C)(C)NC(=O)[C@@H]1C[C@@H]2CCCC[C@@H]2CN1C[C@@H](O)[C@H](Cc1ccccc1)NC(=O)[C@H](CC(N)=O)NC(=O)c1ccc2ccccc2n1
Potency [1]: 55.7 µM (active) | Potency [3]: 19.6 µM (active) | activity change, positive = activation [4]: -72.5% | Potency [5]: 55.7 µM (active) | Potency [6]: 19.7 µM (active) | Potency [7]: inactive

O=c1c(-c2ccccc2)c1-c1ccccc1
Potency [1]: 13.4 µM (active) | Potency [3]: 8.41 µM (active) | activity change, positive = activation [4]: -61.4% [at 42.5 µM] | Potency [5]: 16.9 µM (active) | Potency [6]: 13.4 µM (active) | Potency [7]: inactive | Potency [8]: 15.1 µM (active)

COc1c(C)c2c(c(O)c1C/C=C(\C)CCC(=O)O)C(=O)OC2
Potency [1]: 0.151 µM (active) | Potency [2]: inactive | Potency [3]: inactive | Potency [5]: inactive | Potency [7]: inactive | Potency [8]: inactive

Source: PubChem BioAssay (Tox21)
